From PubChem BioAssay AID1159580 (chemical genetic matrix, 2015)
Among all 5,500 compounds or so, about 2,000 (36%) were called active. Roughly 18% stayed inconclusive and do not appear here. No stated cut-off is given here; in the data, active means normalized growth mostly below about 0.91 (no sharp cut-off); inconclusive means no clear call, values can overlap the other calls; inactive means mostly above about 0.92. This is one part of the list.

Test: chemical genetic growth profiling, strain panel (AID 1159580);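 further: tested at 20 µM; growth read once vehicle control cultures reached saturation at 30 °C; 1 = growth at the plate median or of vehicle wells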
Settings: growth OD
[1] = S. cerevisiae deletion strains, locus YAL013W, strain DEP1, stronger effect = lower value
[2] = S. cerevisiae deletion strains, locus YBR229C, strain ROT2, stronger effect = lower value
[3] = S. cerevisiae deletion strains, locus YCL061C, strain MRC1, stronger effect = lower value
[4] = S. cerevisiae deletion strains, locus YDL101C, strain DUN1, stronger effect = lower value
[5] = S. cerevisiae deletion strains, locus YDL134C, strain PPH21, stronger effect = lower value
[6] = S. cerevisiae deletion strains, locus YDR150W, strain NUM1, stronger effect = lower value
[7] = S. cerevisiae deletion strains, locus YEL061C, strain CIN8, stronger effect = lower value
[8] = S. cerevisiae deletion strains, locus YGR078C, strain PAC10, stronger effect = lower value
[9] = S. cerevisiae deletion strains, locus YHR030C, strain SLT2, stronger effect = lower value
[10] = S. cerevisiae deletion strains, locus YHR087W, strain rtc3, stronger effect = lower value
[11] = S. cerevisiae deletion strains, locus YJR043C, strain POL32, stronger effect = lower value
[12] = S. cerevisiae deletion strains, locus YJR075W, strain HOC1, stronger effect = lower value
[13] = S. cerevisiae deletion strains, locus YKL190W, strain CNB1, stronger effect = lower value
[14] = S. cerevisiae deletion strains, locus YLR039C, strain RIC1, stronger effect = lower value
[15] = S. cerevisiae deletion strains, locus YLR058C, strain SHM2 (second series), stronger effect = lower value
[16] = S. cerevisiae deletion strains, locus YLR085C, strain ARP6, stronger effect = lower value
[17] = S. cerevisiae deletion strains, locus YLR262C, strain YPT6, stronger effect = lower value
[18] = S. cerevisiae deletion strains, locus YML094W, strain GIM5, stronger effect = lower value
[19] = S. cerevisiae deletion strains, locus YMR219W, strain ESC1, stronger effect = lower value
[20] = S. cerevisiae deletion strains, locus YMR263W, strain SAP30, stronger effect = lower value
[21] = S. cerevisiae deletion strains, locus YMR307W, strain GAS1, stronger effect = lower value
[22] = S. cerevisiae deletion strains, locus YNL153C, strain GIM3, stronger effect = lower value
[23] = S. cerevisiae deletion strains, locus YNL298W, strain CLA4 (second series), stronger effect = lower value
[24] = S. cerevisiae deletion strains, locus YNL322C, strain KRE1, stronger effect = lower value
[25] = S. cerevisiae deletion strains, locus YNR030W, strain Alg12, stronger effect = lower value
[26] = S. cerevisiae deletion strains, locus YPL055C, strain LGE1, stronger effect = lower value
[27] = S. cerevisiae deletion strains, locus YPL241C, strain CIN2, stronger effect = lower value
[28] = S. cerevisiae deletion strains, locus YPR135W, strain CTF4, stronger effect = lower value
[29] = S. cerevisiae strains, strain wild type, stronger effect = lower value

Measured: normalized growth

OC(CNCCc1cccs1)COc1ccccc1 (centres undefined)
inactive: [1] 0.995 | [2] 0.987 | [3] 0.994 | [4] 0.999 | [5] 0.986 | [6] 0.976 | [7] 0.998 | [8] 0.989 | [9] 0.934 | [10] 0.998 | [11] 0.994 | [12] 1.01 | [13] 0.982 | [14] 0.944 | [15] 0.991 | [16] 1.08 | [17] 0.831 | [18] 1.06 | [19] 1 | [20] 0.99 | [21] 1.13 | [22] 0.995 | [23] 0.964 | [24] 1 | [25] 1 | S. cerevisiae deletion strains, locus YOL006C, strain TOP1, stronger effect = lower value 0.939 | [26] 1.03 | [27] 1.02 | [28] 0.949 | [29] 0.967

N=c1c[n+](N2CCOCC2)[n-]o1
inactive: S. cerevisiae deletion strains, locus YAL040C, strain CLN3, stronger effect = lower value 1 | S. cerevisiae deletion strains, locus YCL061C, strain MRC1 (second series), stronger effect = lower value 1.02 | S. cerevisiae deletion strains, locus YDR363W, strain ESC2, stronger effect = lower value 1.01 | S. cerevisiae deletion strains, locus YER002W, strain NOP16, stronger effect = lower value 1 | [12] 1.01 | [21] 1.01 | S. cerevisiae deletion strains, locus YNL175C, strain NOP13, stronger effect = lower value 1.01 | S. cerevisiae deletion strains, locus YNL197C, strain WHI3, stronger effect = lower value 0.999 | S. cerevisiae deletion strains, locus YNL224C, strain SQS1, stronger effect = lower value 1.02 | S. cerevisiae deletion strains, locus YOR083W, strain WHI5 (second series), stronger effect = lower value 1.01 | [26] 1.02

C#CCOc1c(Cl)cccc1Cl
inactive: [1] 0.97 | [2] 0.989 | [3] 0.954 | [4] 0.962 | [5] 1.01 | [6] 0.937 | [7] 1.01 | [8] 0.992 | [9] 0.995 | [10] 1.04 | [11] 0.972 | [12] 1.03 | [13] 1.01 | [14] 0.872 | [15] 1.01 | [16] 0.966 | [17] 0.838 | [18] 0.987 | [19] 0.995 | [20] 0.998 | [22] 0.982 | [23] 0.982 | [24] 0.986 | [25] 1.01 | [26] 0.985 | [27] 0.989 | [28] 0.998 | [29] 0.999
